What all share (conditions): mRNA level, 48 h; actives raise or lower the signal
Read-out in experiment [1]: NAD(P)H dehydrogenase [quinone] 1 (NQO1), NQO1 (gene 1728)
Description: LTEA_HepaRG_NQO1: Life Technologies and Expression Analysis (LTEA) Assay for NAD(P)H dehydrogenase [quinone] 1 (NQO1) using HepaRG (AID 2283526). In outline:
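Transcript induction or suppression is quantified by qRT-PCR in human HepaRG liver cells dosed for 48 hours. Eight half-log concentrations topping at 100 uM are used, with 0.5% DMSO as vehicle and baseline.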

Read-out in experiment [2]: Nuclear factor erythroid 2-related factor 2 (Homo sapiens) (UniProt Q16236)
Description: LTEA_HepaRG_NFE2L2: Life Technologies and Expression Analysis (LTEA) Assay for Nuclear factor erythroid 2-related factor 2 (NFE2L2) Transcription Factor using HepaRG (AID 2283527).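 On outcome: TaqMan qRT-PCR transcript level normalised to ACTB GAPDH and POLR2A housekeeping genes.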 In outline: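 NFE2L2 transcript level was read by qRT-PCR (housekeeping ACTB/GAPDH/POLR2A normalisation) after 48 h chemical treatment of HepaRG in serum-free induction medium. Duplicate 8-point half-log curves, top 100 uM, 0.5% DMSO vehicle; up- or down-regulation fitted against vehicle.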

Read-out in experiment [3]: succinate dehydrogenase complex iron sulfur subunit B (SDHB), SDHB (gene 6390)
Nature of the experiment: LTEA_HepaRG_SDHB: Life Technologies and Expression Analysis (LTEA) Assay for succinate dehydrogenase complex iron sulfur subunit B (SDHB) using HepaRG (AID 2283528). The procedure, abridged:
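HepaRG, 48 h exposure, 8-pt half-log series from 100 uM in 0.5% DMSO, duplicates. Readout: SDHB mRNA by Fluidigm qRT-PCR vs housekeeping genes; bidirectional fit relative to DMSO.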

Read-out in experiment [4]: Signal transducer and activator of transcription 3 (Homo sapiens) (UniProt P40763)
Nature of the experiment: LTEA_HepaRG_STAT3: Life Technologies and Expression Analysis (LTEA) Assay for Signal transducer and activator of transcription (STAT3) using HepaRG (AID 2283529). The procedure, abridged:
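STAT3 transcript quantified by qRT-PCR against three housekeeping genes (ACTB, GAPDH, POLR2A), fitted both directions relative to DMSO. HepaRG cultures exposed 48 h to eight half-log concentrations, top 100 uM, 0.5% DMSO, serum-free induction medium.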

Read-out in experiment [5]: solute carrier (SLCO1B1), SLCO1B1 (gene 10599)
Nature of the experiment: LTEA_HepaRG_SLCO1B1: Life Technologies and Expression Analysis (LTEA) Assay for solute carrier (SLCO1B1) using HepaRG (AID 2283530). The procedure, abridged: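 Differentiated human HepaRG cells, plated 48 h, switched to serum-free induction medium and exposed in duplicate for 48 h to 8 half-log concentrations (top 100 uM) in 0.5% DMSO. SLCO1B1 mRNA by TaqMan qRT-PCR, normalized to ACTB/GAPDH/POLR2A.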

Read-out in experiment [6]: sulfotransferase 2A1 (SULT2A1), SULT2A1 (gene 6822)
Nature of the experiment: LTEA_HepaRG_SULT2A1: Life Technologies and Expression Analysis (LTEA) Assay for sulfotransferase 2A1 (SULT2A1) using HepaRG (AID 2283531). The procedure, abridged:
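Differentiated human HepaRG cells in serum-free induction medium were exposed for 48 h to eight half-log concentrations (top 100 uM, 0.5% DMSO). SULT2A1 mRNA was measured by qRT-PCR, normalized to ACTB, GAPDH and POLR2A, and fitted bidirectionally against DMSO.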

Read-out in experiment [7]: Transforming Growth Factor (TGFA), TGFA (gene 7039)
Description: LTEA_HepaRG_TGFA: Life Technologies and Expression Analysis (LTEA) Assay for Transforming Growth Factor (TGFA) using HepaRG (AID 2283532). The procedure, abridged:
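TGFA transcript quantified by qRT-PCR (Fluidigm arrays) against three housekeeping genes, after 48 hours chemical treatment of HepaRG cells. Top concentration 100 uM with half-log dilutions, 8 points, duplicates, 0.5% DMSO.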

Read-out in experiment [8]: Transforming Growth Factor (TGFB1), TGFB1 (gene 7040)
Description: LTEA_HepaRG_TGFB1: Life Technologies and Expression Analysis (LTEA) Assay for Transforming Growth Factor (TGFB1) Transporter using HepaRG (AID 2283533). The procedure, abridged: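 Differentiated human HepaRG cells in serum-free induction medium were exposed in duplicate for 48 h to eight concentrations (top 100 uM, half-log steps, 0.5% DMSO). TGFB1 mRNA was quantified by qRT-PCR, normalized to ACTB, GAPDH, POLR2A, and fitted bidirectionally against DMSO.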

Read-out in experiment [9]: TIMP1, TIMP1 (gene 7076)
Description: LTEA_HepaRG_TIMP1: Life Technologies and Expression Analysis (LTEA) Assay for TIMP1 using HepaRG (AID 2283534).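 On outcome: TaqMan qRT-PCR signal normalized to ACTB GAPDH and POLR2A housekeeping genes.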 In outline:
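Differentiated human HepaRG cells in serum-free induction medium were exposed 48 h to chemicals (8 half-log concentrations, top 100 uM, 0.5% DMSO). TIMP1 mRNA was quantified by TaqMan qRT-PCR, normalized to ACTB/GAPDH/POLR2A; bidirectional fit versus DMSO.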

Read-out in experiment [10]: Tumor necrosis factor receptor 1 (TNFRSF1A), TNFRSF1A (gene 7132)
Description: LTEA_HepaRG_TNFRSF1A: Life Technologies and Expression Analysis (LTEA) Assay for Tumor necrosis factor receptor 1 (TNFRSF1A) using HepaRG (AID 2283535). In outline:
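Differentiated human HepaRG cells were exposed in duplicate for 48 h in serum-free induction medium to eight concentrations (top 100 uM, half-log steps, 0.5% DMSO). TNFRSF1A mRNA was quantified by qRT-PCR, normalized to ACTB, GAPDH and POLR2A, then fitted bidirectionally against DMSO.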

Structures are written as SMILES. Active and inactive are the calls of the source. How the source made its calls: active means hit-call score of the fitted dose curve at least 0.9, where 1 is the maximum; inactive means score below 0.9.

Nuclear factor erythroid 2-related factor 2 (Homo sapiens), sequence (Q16236 whole entry, looked up): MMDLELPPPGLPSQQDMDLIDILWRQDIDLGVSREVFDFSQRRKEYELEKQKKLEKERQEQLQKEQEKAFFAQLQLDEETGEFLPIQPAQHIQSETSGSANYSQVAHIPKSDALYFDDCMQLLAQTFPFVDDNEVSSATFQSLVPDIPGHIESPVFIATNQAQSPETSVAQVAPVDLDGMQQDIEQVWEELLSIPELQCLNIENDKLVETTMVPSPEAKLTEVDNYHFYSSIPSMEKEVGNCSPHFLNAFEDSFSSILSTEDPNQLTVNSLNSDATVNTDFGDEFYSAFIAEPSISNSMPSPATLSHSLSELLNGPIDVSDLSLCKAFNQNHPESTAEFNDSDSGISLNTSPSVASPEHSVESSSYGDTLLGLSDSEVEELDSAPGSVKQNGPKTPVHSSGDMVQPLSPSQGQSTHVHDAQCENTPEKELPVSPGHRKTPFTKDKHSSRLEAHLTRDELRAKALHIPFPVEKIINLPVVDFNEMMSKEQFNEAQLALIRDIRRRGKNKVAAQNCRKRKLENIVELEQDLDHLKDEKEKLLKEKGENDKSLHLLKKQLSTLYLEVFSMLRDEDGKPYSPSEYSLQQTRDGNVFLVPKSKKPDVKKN
Signal transducer and activator of transcription 3 (Homo sapiens), sequence (P40763 whole entry, looked up): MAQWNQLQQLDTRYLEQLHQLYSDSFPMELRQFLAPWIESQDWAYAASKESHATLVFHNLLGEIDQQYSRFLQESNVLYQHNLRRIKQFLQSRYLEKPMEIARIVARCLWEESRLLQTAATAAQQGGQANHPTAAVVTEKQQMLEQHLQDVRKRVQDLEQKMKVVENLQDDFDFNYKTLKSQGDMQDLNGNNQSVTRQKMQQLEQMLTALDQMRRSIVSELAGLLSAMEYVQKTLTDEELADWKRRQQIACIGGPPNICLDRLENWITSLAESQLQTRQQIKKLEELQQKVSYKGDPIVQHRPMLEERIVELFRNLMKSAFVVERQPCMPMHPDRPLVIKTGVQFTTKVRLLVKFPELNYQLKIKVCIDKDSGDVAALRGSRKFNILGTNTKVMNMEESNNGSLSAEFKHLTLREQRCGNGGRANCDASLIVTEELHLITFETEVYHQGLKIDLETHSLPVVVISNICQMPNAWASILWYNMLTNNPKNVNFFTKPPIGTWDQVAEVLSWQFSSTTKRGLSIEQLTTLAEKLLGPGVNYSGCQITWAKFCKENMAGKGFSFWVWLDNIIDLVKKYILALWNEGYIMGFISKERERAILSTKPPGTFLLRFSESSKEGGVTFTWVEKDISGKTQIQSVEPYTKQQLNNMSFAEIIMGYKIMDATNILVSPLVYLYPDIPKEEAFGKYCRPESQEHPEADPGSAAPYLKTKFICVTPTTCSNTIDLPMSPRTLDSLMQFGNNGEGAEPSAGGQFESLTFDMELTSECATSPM

As for `COCCOC[C@H](CC1(C(=O)NC2CCC(C(=O)O)CC2)CCCC1)C(=O)Oc1ccc2c(c1)CCC2` (stereo partly drawn), the result in experiment [1], in [2], in experiment [3], in experiment [4], in [5] and in [6] was inactive. Also, the call in experiment [7], in experiment [8], in [9] and in experiment [10] was inactive.
Turning to `Nc1ccc2c(c1)C(=O)c1ccccc1C2=O`, the compound was called inactive in experiment [1], in experiment [3], in [4], in [6], in [7] and in experiment [8]. Moreover, the results for the AC50 in experiment [2] and in [5] were 27.8 µM (active) and 4.66 µM (active), respectively.
With `CC1(C)CC(N=C=O)CC(C)(CN=C=O)C1` (stereo not drawn), the outcome in experiment [1], in experiment [2], in experiment [3], in experiment [4], in experiment [5] and in experiment [6] was inactive. Further, the outcome in experiment [7], in [8], in [9] and in experiment [10] was inactive.
Turning to `COc1cc(-c2nc(NC(=O)c3cc4cc(C)cc(C)c4n3CC(=O)O)sc2CCC2CCCCC2)c(OC)cc1Cl`, the AC50 in experiment [1] was 3.35 µM (active); in experiment [3], 13.4 µM (active); in experiment [4], 19.3 µM (active); in experiment [5] it was 6.78 µM (active); in [6], 6.35 µM (active); in [7] it was 60.3 µM (active). The concentration at half-maximal activity (AC50) in [8] is 12.1 µM (active); in [9], 4.26 µM (active); in experiment [10], 6.91 µM (active). Also, the outcome in experiment [2] was inactive.
Regarding `COCCOCCOC`, the AC50 in experiment [1] was 0.315 µM (active); in experiment [2], 9.92 µM (active); in experiment [3], 10.9 µM (active); in [7], 1.21 µM (active). Also, the outcome in [4], in experiment [5], in [6], in experiment [8], in experiment [9] and in experiment [10] was inactive.
As to `Cc1ccc2ncccc2c1`, the compound was called inactive in experiment [1], in experiment [2], in [3], in experiment [4], in experiment [5] and in experiment [6]. The call in experiment [7], in experiment [8], in experiment [9] and in experiment [10] was inactive.
For `CNC(=O)[C@H]1O[C@@H](n2cnc3c(NCc4cc(Cl)ccc4OCc4cc(C)no4)ncnc32)[C@H](O)[C@@H]1N`, the result in experiment [1], in experiment [2], in experiment [3], in [4], in experiment [5] and in experiment [6] was inactive. The compound was called inactive in experiment [7], in experiment [8], in experiment [9] and in experiment [10].
With `C1CCC(SSC2CCCCC2)CC1`, the call in experiment [1], in experiment [2], in experiment [3], in experiment [4], in experiment [5] and in [6] was inactive. Moreover, the result in [7], in experiment [8], in experiment [9] and in experiment [10] was inactive.
As to `CCCCCCCCCCO`, the compound was called inactive in [1], in experiment [2], in [3], in experiment [4], in [5] and in experiment [6]. The compound was classed as inactive in [7], in experiment [8] and in [10]. Moreover, the concentration at half-maximal activity (AC50) in experiment [9] was 12.2 µM (active).
Consider `NS(=O)(=O)c1cc2c(cc1Cl)NCNS2(=O)=O`, for which the outcome in [1], in experiment [2], in [3], in experiment [4], in experiment [5] and in experiment [6] was inactive. The outcome in experiment [7], in [8], in experiment [9] and in [10] was inactive.
In the case of `Cc1cccc(C)c1O`, the call in experiment [1], in experiment [2], in experiment [3], in [4], in [5] and in [6] was inactive. In addition, the compound was classed as inactive in experiment [7], in experiment [8], in experiment [9] and in [10].
Consider `CCCCCCCC=O`, for which the outcome in experiment [1], in experiment [2], in experiment [3], in experiment [4], in [5] and in experiment [6] was inactive. For the same compound, the outcome in experiment [7], in experiment [8], in experiment [9] and in experiment [10] was inactive.
Turning to `Cc1cc(=O)[nH]c(=S)[nH]1`, the result in experiment [1], in experiment [2], in experiment [3], in experiment [4], in experiment [5] and in experiment [6] was inactive. For the same compound, the outcome in [7], in experiment [8], in experiment [9] and in experiment [10] was inactive.
As for `Cc1ccc(C(C)C)c(O)c1`, the compound was called inactive in experiment [1], in experiment [2], in experiment [3], in experiment [4], in [5] and in experiment [6]. Also, the result in experiment [7], in experiment [8], in experiment [9] and in experiment [10] was inactive.
Take `COc1cc(S(=O)(=O)O)c(C)cc1N=Nc1c(O)ccc2cc(S(=O)(=O)O)ccc12`: the call in [1], in experiment [2], in experiment [3], in [4], in experiment [5] and in experiment [6] was inactive. The outcome in experiment [7], in [8], in experiment [9] and in experiment [10] was inactive.
As to `CCCCCCCCCCCCCO`, the compound was called inactive in experiment [1], in experiment [2], in [3], in experiment [4], in [5] and in experiment [6]. The result in [7], in experiment [8], in experiment [9] and in [10] was inactive.
In the case of `CC=Cc1ccc(O)c(OC)c1`, the result in [1], in experiment [2], in [3], in experiment [4], in [5] and in experiment [6] was inactive. The result in experiment [7], in [8], in [9] and in experiment [10] was inactive.
Regarding `O=C(O)CCCCC(=O)O`, the outcome in experiment [1], in [2], in experiment [3], in experiment [4], in [5] and in experiment [6] was inactive. Moreover, the outcome in experiment [7], in [8], in [9] and in experiment [10] was inactive.
For `CCCCCC(=O)O`, the result in experiment [1], in [2], in experiment [3], in [4], in experiment [5] and in [6] was inactive. Moreover, the compound was classed as inactive in [7], in [8], in [9] and in experiment [10].
As for `Cc1cccc(Nc2cc(Cl)nc(SCC(=O)O)n2)c1C`, the compound was called inactive in experiment [1], in [2], in [3], in [4], in experiment [5] and in experiment [6]. Further, the compound was called inactive in experiment [7], in [8], in experiment [9] and in experiment [10].
Regarding `Cc1cc(NC(=O)C(=O)O)cc(C)c1Oc1ccc(O)c2c1CCC2`, the compound was classed as inactive in experiment [1], in experiment [2], in experiment [3], in experiment [4], in experiment [7] and in experiment [8]. The compound was classed as inactive in [9] and in experiment [10]. Also, the half-maximal activity concentration (AC50) is 50 µM (active) in experiment [5] and 0.526 µM (active) in [6].

The record behind these values is PubChem BioAssay (EPA / NIEHS).
